Measured values as given in publication PMC4081100, “A DNA-binding-site landscape and regulatory network analysis for NAC transcription factors in Arabidopsis thaliana”.

How the values were obtained:
Assay in all cases: universal protein binding microarray (PBM); transcription factors of Arabidopsis thaliana; high values mean tight binding
GST-NTL6(1-168) = GST-NTL6(1-168) (Arabidopsis thaliana, UniProt Q9SCK6 1-168); conditions: protein: recombinant; tags: GST; chain copies: 2; dsDNA, one strand shown
GST-NTL6(1-168), sequence (Q9SCK6 1-168): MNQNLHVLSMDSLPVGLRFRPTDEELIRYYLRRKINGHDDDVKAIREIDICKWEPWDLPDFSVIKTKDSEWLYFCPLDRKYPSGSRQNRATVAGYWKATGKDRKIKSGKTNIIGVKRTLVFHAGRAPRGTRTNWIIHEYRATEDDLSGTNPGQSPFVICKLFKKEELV
Method in brief: (§1)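 Each value is a normalised enrichment score (E-score) describing binding. The GST-tagged proteins, NAC-domain, full-length or DNA-binding-domain, were induced in cells (zinc-finger proteins with zinc acetate added) and purified on glutathione–Sepharose 4B. They were applied at 200 to 500 nM final, in duplicate, to double-stranded custom all-10-mer Agilent 4 × 180K arrays, and gapped and ungapped 8-mers were scored.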

GST-ANAC055(1-171) = target: T1, GST-ANAC055(1-171) (Arabidopsis thaliana, UniProt Q9LDY8 1-171); conditions: protein: recombinant; tags: GST; chain copies: 2; dsDNA, one strand shown
T1 sequence: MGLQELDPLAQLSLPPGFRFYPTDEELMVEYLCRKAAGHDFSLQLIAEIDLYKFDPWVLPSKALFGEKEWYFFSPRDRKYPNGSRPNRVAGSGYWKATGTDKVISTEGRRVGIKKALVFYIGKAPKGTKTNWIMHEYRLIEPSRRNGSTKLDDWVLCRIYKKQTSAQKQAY
Method in brief: as §1

GST-ATAF1 NAC domain = target: T2, GST-ATAF1 NAC domain (Arabidopsis thaliana, UniProt Q39013 7-158); conditions: protein: recombinant; tags: GST; chain copies: 2; dsDNA, one strand shown
T2 sequence: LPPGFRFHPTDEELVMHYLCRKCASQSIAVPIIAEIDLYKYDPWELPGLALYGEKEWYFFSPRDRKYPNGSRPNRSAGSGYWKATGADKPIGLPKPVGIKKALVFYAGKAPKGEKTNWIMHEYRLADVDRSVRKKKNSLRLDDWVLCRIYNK
Method in brief: as §1

GST-NST2(1-184) = target: T3, GST-NST2(1-184) (Arabidopsis thaliana, UniProt Q9M274 1-184); conditions: protein: recombinant; tags: GST; chain copies: 2; dsDNA, one strand shown
T3 sequence: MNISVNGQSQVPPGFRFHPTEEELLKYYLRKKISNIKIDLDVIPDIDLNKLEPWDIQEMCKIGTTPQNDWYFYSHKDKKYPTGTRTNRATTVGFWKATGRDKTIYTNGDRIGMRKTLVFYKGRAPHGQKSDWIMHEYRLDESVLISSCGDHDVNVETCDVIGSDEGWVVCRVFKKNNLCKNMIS
Method in brief: as §1

GST-SND1(1-203) = target: T4, GST-SND1(1-203) (Arabidopsis thaliana, UniProt Q9LPI7 1-203); conditions: protein: recombinant; tags: GST; chain copies: 2; dsDNA, one strand shown
T4 sequence: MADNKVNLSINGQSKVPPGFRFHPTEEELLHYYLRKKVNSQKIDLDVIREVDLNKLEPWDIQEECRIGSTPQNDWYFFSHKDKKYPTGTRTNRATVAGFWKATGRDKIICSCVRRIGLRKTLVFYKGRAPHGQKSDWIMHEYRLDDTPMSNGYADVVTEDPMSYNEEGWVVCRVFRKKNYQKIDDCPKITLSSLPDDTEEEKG
Method in brief: as §1

GST-WRKY1(266-371) = GST-WRKY1(266-371) (Arabidopsis thaliana, UniProt Q9SI37 266-371); conditions: protein: recombinant; tags: GST; dsDNA, one strand shown
GST-WRKY1(266-371), sequence (Q9SI37 266-371): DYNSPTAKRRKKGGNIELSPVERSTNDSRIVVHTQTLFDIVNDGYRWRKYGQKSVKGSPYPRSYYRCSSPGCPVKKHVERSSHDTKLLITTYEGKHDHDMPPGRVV
Method in brief: as §1

GST-ANAC019 NAC domain = target: T5, GST-ANAC019 NAC domain (Arabidopsis thaliana, UniProt Q9C932 14-162); conditions: protein: recombinant; tags: GST; chain copies: 2; dsDNA, one strand shown
T5 sequence: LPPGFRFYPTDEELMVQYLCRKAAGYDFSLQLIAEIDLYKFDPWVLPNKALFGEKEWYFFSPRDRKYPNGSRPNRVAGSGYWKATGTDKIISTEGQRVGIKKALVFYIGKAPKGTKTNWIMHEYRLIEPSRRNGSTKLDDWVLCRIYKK
Method in brief: as §1

[1] = target: T6, GST-ANAC092(1-285) full length (Arabidopsis thaliana, UniProt Q9FKA0 1-285); conditions: protein: recombinant; tags: GST; chain copies: 2; dsDNA, one strand shown
T6 sequence: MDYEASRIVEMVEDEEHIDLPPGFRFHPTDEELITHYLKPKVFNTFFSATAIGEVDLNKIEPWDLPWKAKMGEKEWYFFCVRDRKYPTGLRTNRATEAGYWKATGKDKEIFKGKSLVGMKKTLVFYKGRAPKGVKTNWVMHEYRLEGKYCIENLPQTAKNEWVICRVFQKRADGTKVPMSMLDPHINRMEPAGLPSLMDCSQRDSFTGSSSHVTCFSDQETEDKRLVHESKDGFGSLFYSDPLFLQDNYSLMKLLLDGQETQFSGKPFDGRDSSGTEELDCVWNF
Method in brief: as §1

GST-NTL8 NAC domain = target: T7, GST-NTL8 NAC domain (Arabidopsis thaliana, UniProt Q9XIN7 14-156); conditions: protein: recombinant; tags: GST; chain copies: 2; dsDNA, one strand shown
T7 sequence: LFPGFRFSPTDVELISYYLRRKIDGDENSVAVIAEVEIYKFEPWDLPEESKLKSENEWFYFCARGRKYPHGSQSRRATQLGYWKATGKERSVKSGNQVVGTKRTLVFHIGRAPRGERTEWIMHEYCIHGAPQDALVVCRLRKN
Method in brief: as §1

GST-ANAC092(1-176) = target: T8, GST-ANAC092(1-176) (Arabidopsis thaliana, UniProt Q9FKA0 1-176); conditions: protein: recombinant; tags: GST; chain copies: 2; dsDNA, one strand shown
T8 sequence: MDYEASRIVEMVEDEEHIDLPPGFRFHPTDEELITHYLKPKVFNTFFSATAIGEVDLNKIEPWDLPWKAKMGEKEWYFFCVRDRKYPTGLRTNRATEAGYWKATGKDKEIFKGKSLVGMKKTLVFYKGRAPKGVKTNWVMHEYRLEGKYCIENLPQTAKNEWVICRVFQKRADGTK
Method in brief: as §1

GST-NAP(1-166) = target: T9, GST-NAP(1-166) (Arabidopsis thaliana, UniProt O49255 1-166); conditions: protein: recombinant; tags: GST; chain copies: 2; dsDNA, one strand shown
T9 sequence: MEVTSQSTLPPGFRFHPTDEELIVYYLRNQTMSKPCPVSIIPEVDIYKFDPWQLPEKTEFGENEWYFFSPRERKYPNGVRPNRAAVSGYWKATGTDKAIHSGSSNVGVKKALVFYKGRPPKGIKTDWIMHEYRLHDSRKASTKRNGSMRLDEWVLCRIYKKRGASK
Method in brief: as §1

In the case of AAAGTCAA, the binding signal (GST-NTL6(1-168)) is reported as 0.0854 E-score, the binding signal (GST-ANAC055(1-171)) is reported as 0.0717 E-score and the binding signal (GST-ATAF1 NAC domain) is reported as 0.118 E-score. For the same sequence, the binding signal (GST-NST2(1-184)) was 0.0787 E-score, the binding signal (GST-SND1(1-203)) was 0.118 E-score and the binding signal (GST-WRKY1(266-371)) was 0.49 E-score.

For AGTCTACG, the binding signal (GST-ANAC019 NAC domain) was 0.0568 E-score, the binding signal (GST-SND1(1-203)) was 0.115 E-score and the binding signal (GST-WRKY1(266-371)) was 0.401 E-score.

AAGGGTCA showed a binding signal (GST-NTL6(1-168)) of 0.0797 E-score, a binding signal (GST-SND1(1-203)) of 0.0922 E-score and a binding signal (GST-WRKY1(266-371)) of 0.409 E-score.

Work on AAGTCAAT yielded a binding signal (GST-NTL6(1-168)) of 0.118 E-score, a binding signal (GST-ATAF1 NAC domain) of 0.126 E-score and a binding signal [1] of 0.119 E-score. It also gave a binding signal (GST-SND1(1-203)) of 0.0507 E-score and a binding signal (GST-WRKY1(266-371)) of 0.481 E-score.

AATTGACT showed a binding signal (GST-NTL6(1-168)) of 0.0713 E-score, a binding signal (GST-ANAC055(1-171)) of 0.0891 E-score and a binding signal (GST-ATAF1 NAC domain) of 0.141 E-score. It also gave a binding signal [1] of 0.0602 E-score, a binding signal (GST-NST2(1-184)) of 0.125 E-score and a binding signal (GST-SND1(1-203)) of 0.0673 E-score. The binding signal (GST-WRKY1(266-371)) was 0.46 E-score.

With AAGTCAAG the binding signal (GST-NTL6(1-168)) was 0.113 E-score, the binding signal (GST-ATAF1 NAC domain) was 0.0757 E-score and the binding signal [1] was 0.14 E-score. It also gave a binding signal (GST-NST2(1-184)) of 0.0657 E-score, a binding signal (GST-SND1(1-203)) of 0.0903 E-score and a binding signal (GST-WRKY1(266-371)) of 0.479 E-score.

Work on GGGGTCAA yielded a binding signal (GST-ANAC019 NAC domain) of 0.133 E-score, a binding signal [1] of 0.101 E-score and a binding signal (GST-NTL8 NAC domain) of 0.154 E-score. It also gave a binding signal (GST-SND1(1-203)) of 0.0652 E-score and a binding signal (GST-WRKY1(266-371)) of 0.481 E-score.

GCTTTCCC was tested, and the binding signal (GST-ANAC092(1-176)) was 0.124 E-score, the binding signal (GST-NTL6(1-168)) was 0.142 E-score and the binding signal (GST-ANAC019 NAC domain) was 0.0714 E-score. It also gave a binding signal [1] of 0.117 E-score, a binding signal (GST-NTL8 NAC domain) of 0.423 E-score and a binding signal (GST-SND1(1-203)) of 0.0912 E-score.

Sequence GGGGAAAC has a binding signal (GST-ANAC092(1-176)) of 0.177 E-score, a binding signal (GST-NTL6(1-168)) of 0.17 E-score and a binding signal (GST-ANAC019 NAC domain) of 0.152 E-score. For the same sequence, the binding signal [1] was 0.217 E-score, the binding signal (GST-NAP(1-166)) was 0.12 E-score and the binding signal (GST-NTL8 NAC domain) was 0.412 E-score. For the same sequence, the binding signal (GST-SND1(1-203)) was 0.209 E-score.

For CTGACTTC, the binding signal (GST-ANAC019 NAC domain) was 0.0546 E-score, the binding signal (GST-NTL8 NAC domain) was 0.113 E-score and the binding signal (GST-SND1(1-203)) was 0.0589 E-score. It also gave a binding signal (GST-WRKY1(266-371)) of 0.412 E-score.

With ACTGACCT the binding signal (GST-NTL8 NAC domain) was 0.109 E-score, the binding signal (GST-SND1(1-203)) was 0.0503 E-score and the binding signal (GST-WRKY1(266-371)) was 0.407 E-score.

CGAAGGAA showed a binding signal (GST-ANAC092(1-176)) of 0.176 E-score, a binding signal (GST-NTL6(1-168)) of 0.473 E-score and a binding signal (GST-ANAC055(1-171)) of 0.0644 E-score. For the same sequence, the binding signal (GST-ATAF1 NAC domain) was 0.057 E-score, the binding signal [1] was 0.0784 E-score and the binding signal (GST-NAP(1-166)) was 0.0729 E-score. The binding signal (GST-NST2(1-184)) was 0.17 E-score, the binding signal (GST-NTL8 NAC domain) was 0.459 E-score and the binding signal (GST-SND1(1-203)) was 0.3 E-score.

In the case of AGGGAAAG, the binding signal (GST-ANAC092(1-176)) is reported as 0.0861 E-score, the binding signal (GST-NTL6(1-168)) is reported as 0.115 E-score and the binding signal (GST-ANAC019 NAC domain) is reported as 0.129 E-score. It also gave a binding signal (GST-NTL8 NAC domain) of 0.473 E-score and a binding signal (GST-SND1(1-203)) of 0.114 E-score.

Sequence CTTAAGGA has a binding signal (GST-NTL6(1-168)) of 0.401 E-score, a binding signal (GST-NST2(1-184)) of 0.0872 E-score and a binding signal (GST-NTL8 NAC domain) of 0.179 E-score. For the same sequence, the binding signal (GST-SND1(1-203)) was 0.265 E-score and the binding signal (GST-WRKY1(266-371)) was 0.07 E-score.

AAAGGTAA was tested, and the binding signal (GST-NTL6(1-168)) was 0.262 E-score, the binding signal (GST-ANAC055(1-171)) was 0.192 E-score and the binding signal [1] was 0.0772 E-score. It also gave a binding signal (GST-NAP(1-166)) of 0.0527 E-score, a binding signal (GST-NST2(1-184)) of 0.199 E-score and a binding signal (GST-NTL8 NAC domain) of 0.402 E-score. The binding signal (GST-SND1(1-203)) was 0.124 E-score.

AGGTAAGG showed a binding signal (GST-NTL6(1-168)) of 0.27 E-score, a binding signal (GST-ANAC019 NAC domain) of 0.101 E-score and a binding signal [1] of 0.0822 E-score. For the same sequence, the binding signal (GST-NTL8 NAC domain) was 0.424 E-score and the binding signal (GST-SND1(1-203)) was 0.147 E-score.

Work on GAGGAAAC yielded a binding signal (GST-ANAC092(1-176)) of 0.0974 E-score, a binding signal (GST-ATAF1 NAC domain) of 0.0627 E-score and a binding signal [1] of 0.0772 E-score. It also gave a binding signal (GST-NAP(1-166)) of 0.0571 E-score, a binding signal (GST-NTL8 NAC domain) of 0.465 E-score and a binding signal (GST-SND1(1-203)) of 0.099 E-score.
